Measurements taken from PubChem BioAssay (NCI).
Values joined by “and” are separate entries in the source; they are usually repeats but may differ in a detail not shown here. Identical values can stand only once. Compounds without any hit were thinned out: in the full panel of roughly 79,000, 15% have a hit. Unmarked numbers belong to inactive results. Active and inactive are the calls of the source. No stated cut-off is given here; in the data, active means growth inhibition above about 70%; inactive means the rest.

Experiments:
[1] = NCI Yeast Anticancer Drug Screen. Data for the rad50 strain (AID 155);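 further: 0% = growth of vehicle-only cultures of the same strain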; settings: S. cerevisiae rad50 strain growth inhibition, hits give high values
Procedure, shortened: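 A DNA repair-deficient yeast mutant serves as the test organism; compound-induced growth inhibition is calculated against vehicle-treated cells.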

[2] = NCI Yeast Anticancer Drug Screen. Data for the mec2-1 strain (AID 157); settings: S. cerevisiae mec2-1 strain, hits give high values
Procedure, shortened: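 Vehicle-treated cultures served as reference for growth inhibition of compound-exposed mec2-1 yeast.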

[3] = NCI Yeast Anticancer Drug Screen. Data for the sgs1 mgt1 strain (AID 161);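 further: 0% = growth of cultures given vehicle only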; settings: S. cerevisiae sgs1 mgt1 strain, hits give high values
Procedure, shortened: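 Genetically altered yeast, compound exposure, growth inhibition relative to vehicle.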

[4] = NCI Yeast Anticancer Drug Screen. Data for the cln2 rad14 strain (AID 165);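 further: 0% = growth equal to vehicle treated cultures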; settings: S. cerevisiae cln2 rad14 strain, hits give high values
Procedure, shortened: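 Each compound was tested on cln2 rad14 yeast. Inhibition of growth was calculated against vehicle-exposed controls.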

[5] = NCI Yeast Anticancer Drug Screen. Data for the bub3 strain (AID 167); settings: S. cerevisiae bub3 mutant strain, hits give high values
Procedure, shortened: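 Inhibition values come from growth of compound-treated mutant yeast normalised to vehicle-treated controls.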

[6] = NCI Yeast Anticancer Drug Screen. Data for the mlh1 rad18 strain (AID 175); settings: S. cerevisiae mlh1 rad18 strain growth inhibition, hits give high values
Procedure, shortened: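 Vehicle-treated cultures served as the reference for growth inhibition in a yeast strain carrying DNA damage repair alterations exposed to each compound.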

[7] = at 5.0 µM (retest, dose inferred, filed as 0.5)
[8] = at 50.0 µM (retest, dose inferred, filed as 5.0)

Row | SMILES | growth inhibition [1, 7] | growth inhibition [1, 8] | growth inhibition ([1]; at 50.0 µM) | growth inhibition [2, 7] | growth inhibition [2, 8] | growth inhibition ([2]; at 50.0 µM) | growth inhibition [3, 7] | growth inhibition [3, 8] | growth inhibition ([3]; at 50.0 µM) | growth inhibition [4, 7] | growth inhibition [4, 8] | growth inhibition ([4]; at 50.0 µM) | growth inhibition [5, 7] | growth inhibition [5, 8] | growth inhibition ([5]; at 50.0 µM) | growth inhibition [6, 7] | growth inhibition [6, 8] | growth inhibition ([6]; at 50.0 µM)
1 | O=C1c2ccccc2-c2cccc3cccc1c23 | 3% | -52% | -13.8% and 32.1% | -12% | -26% | 4.65% and 0.55% | -9% | -40% | -14.2% and -19.6% | -6% | -17% | -0.75% and 63.6% | -15% | -88% | -2.35% and 10.1% | -1% | -39% | -6.8% and 24.3%
2 | [Cl][Pt+2][Cl].[NH-]C1CCCC2CCC[N-]C12 (configuration not stated) | 34% | 97% (active) | 20.6% | 24% | 77% (active) | 60.4% | 55% | 98% (active) | 57.8% | 50% | 86% (active) | 34% | 52% | 84% (active) | 38.5% | 18% | 97% (active) | 76.1% (active)
3 | CCOP(=O)(CP(=O)(OCC)OCC)OCC.[Cl][Sn]([Cl])([c]1ccccc1)[c]1ccccc1 | 11% | 99% (active) | 98.8% (active) | -4% | 99% (active) | 98.9% (active) | 7% | 97% (active) | 99.1% (active) | 7% | 96% (active) | 98.1% (active) | 19% | 98% (active) | 97.8% (active) | 1% | 98% (active) | 99% (active)
4 | O=P(Nc1ccccc1)(Oc1ccccc1)N1CCN(c2ccccc2)CC1 (configuration not stated) | 0% | 97% (active) | 71.2% (active) | -29% | 96% (active) | 80.7% (active) | -32% | 97% (active) | 84.5% (active) | 22% | 96% (active) | 85.9% (active) | 14% | 96% (active) | 87.2% (active) | -1% | 96% (active) | 86.5% (active)
5 | O=c1oc2ccccc2c(O)c1C1c2c(c3ccccc3oc2=O)Oc2c1c(=O)oc1ccccc21 | 9% | 96% (active) | 85% (active) | 2% | 97% (active) | 91.2% (active) | 2% | 97% (active) | 88.5% (active) | 12% | 97% (active) | 87.3% (active) | 9% | 97% (active) | 84.9% (active) | 10% | 97% (active) | 92% (active)
6 | ClCCN(CCCl)c1ccc(CN2CCCN(Cc3ccc(N(CCCl)CCCl)cc3Cl)C2c2ccncc2)c(Cl)c1 | 2% | 91% (active) | 93.5% (active) | 4% | 96% (active) | 96.8% (active) | -4% | 96% (active) | 93.9% (active) | -5% | 94% (active) | 43.9% | 0% | 93% (active) | 1.9% | 9% | 95% (active) | 97.1% (active)
7 | COc1cc2c(c(OC)c1OC)-c1ccc(O)c(=O)cc1C(NC(C)=O)CC2 (configuration not stated) | 1% | 3% | -26.1% | -1% | -8% | 17.3% | -15% | 16% | -1.4% | -21% | 8% | 45.5% | -7% | 6% | 1.05% | -9% | -2% | 59.6%
8 | CCC[CH2][Sn]1([CH2]CCC)[O]C(c2ccccn2)S(=O)(=O)[O]1 (configuration not stated) | 19% | 19% | 90.2% (active) | 12% | 12% | 91.2% (active) | 18% | 18% | 90.1% (active) | 5% | 5% | 90.5% (active) | 1% | 1% | 91.3% (active) | 10% | 10% | 88.3% (active)
9 | CN(Cc1ccccc1)CC(O)c1ccc(Cl)cc1 (configuration not stated) | -4% | 38% | 57.5% | -1% | 23% | 0.75% | 2% | 44% | 58.6% | 3% | 25% | 48.5% | 2% | 41% | 60.5% | 4% | 34% | 34.5%
10 | O=C(C1C(c2ccccc2)N1C(c1ccccc1)c1ccccc1)C1C(c2ccccc2)N1C(c1ccccc1)c1ccccc1 (configuration not stated) | -3% | 50% | 72.7% (active) | 23% | 42% | 54% | -3% | 77% (active) | 58% | -17% | 6% | 24% | -14% | 56% | 63.9% | 7% | 80% (active) | 90.2% (active)
11 | CCCCCCCCCCCCCCCC[N+](C)(C)CCBr | 99% (active) | 98% (active) | 89.2% (active) and 98.8% (active) | 99% (active) | 99% (active) | 92.5% (active) and 99.2% (active) | 99% (active) | 99% (active) | 87.2% (active) and 99.3% (active) | 99% (active) | 99% (active) | 89.2% (active) and 99.2% (active) | 99% (active) | 99% (active) | 82.3% (active) and 99.1% (active) | 98% (active) | 98% (active) | 92.3% (active) and 99.2% (active)
12 | O=S(=O)(F)c1ccc(Cl)cc1C[P+](c1ccccc1)(c1ccccc1)c1ccccc1 | 20% | 77% (active) | 45.9% | 22% | 82% (active) | 19.9% | 13% | 76% (active) | 53.5% | 0% | 54% | 11.1% | 12% | 82% (active) | 38.2% | 20% | 86% (active) | 69%
13 | Clc1ccc2c(NCCCCN3OC3c3ccccc3)ccnc2c1 (configuration not stated) | 30% | 67% | 58.2% | 22% | 56% | 48.6% | 23% | 57% | 67.5% | 11% | 32% | 11.3% | 24% | 43% | 34.2% | 30% | 84% (active) | 35.2%
14 | [C-]#[O+].[C-]#[O+].[C-]#[O+].[Cl-].[Ru+2].c1ccc([PH+](CC[PH+](c2ccccc2)c2ccccc2)CC[PH+](c2ccccc2)c2ccccc2)cc1 | 50% | 98% (active) | 91% (active) | 45% | 99% (active) | 92.8% (active) | 55% | 99% (active) | 93.1% (active) | 36% | 97% (active) | 92.2% (active) | 50% | 98% (active) | 92.4% (active) | 56% | 97% (active) | 91.1% (active)
15 | CCOC(=S)S | 43% | 99% (active) | 98.9% (active) | 17% | 100% (active) | 99.6% (active) | 4% | 99% (active) | 99.5% (active) | 12% | 66% | 95.8% (active) | 29% | 99% (active) | 99.2% (active) | 31% | 99% (active) | 99.2% (active)
16 | COC1CC2C(C[CH]1[Hg][Cl])C2(Cl)Cl (configuration not stated) | 99% (active) | 99% (active) | 99.5% (active) | 100% (active) | 100% (active) | 99.6% (active) | 100% (active) | 99% (active) | 99.5% (active) | 99% (active) | 99% (active) | 99.2% (active) | 99% (active) | 99% (active) | 98% (active) | 99% (active) | 99% (active) | 99.5% (active)
17 | CNC1=C(C)C(=O)C2=C(C1=O)C(COC(N)=O)C1(O)C3C(CN21)N3C (configuration not stated) | 13% | 83% (active) | 72% (active) | 20% | 90% (active) | 74.9% (active) | 19% | 78% (active) | 69.8% | 9% | 84% (active) | 61.4% | 3% | 59% | 52.2% | 47% | 95% (active) | 83% (active)
18 | [Se]c1ncnc2nc[nH]c12 | 21% | 57% | 57.9% | 15% | 37% | 38.7% | 13% | 41% | 37.9% | 11% | 23% | 2.25% | -2% | 60% | 39.2% | 17% | 68% | 84.2% (active)
19 | CC(=O)OCC12CCC(C)=CC1OC1C3(O)N=C(C)OC3C2(C)C12CO2 (configuration not stated) | 35% | 78% (active) | 32.2% | 28% | 55% | 69% | 46% | 76% (active) | 41% | 38% | 64% | 56.3% | 18% | 69% | 41.9% | 46% | 75% (active) | 18.4%
